Source: PubChem BioAssay AID720697 (Broad Institute, 2013)
Entries with a potency or affinity are not part of this list. Results filed as inconclusive are left out. A number with no mark means an inactive call. Activity calls are given as the source filed them.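 The calls were made as follows: active = signal loss with fitted half-maximal concentration at or below twice the top valid tested dose in every test run; inconclusive = runs disagree, flat 30 to 70% signal loss, or poor fit; inactive = all runs flat, opposite direction, or potency beyond limit.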

test: HEK293T cytotoxicity, dose response, cytotoxicity control for miR-122 modulator project, cell-based, inhibitor set, cherry-pick, set 2 (AID 720697); conditions: HEK293T viability, CellTiter-Glo luminescence, 48 h; series mostly up to 26 µM;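 also: 0% = median of neutral control wells and -100% = MG132 positive control wells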

SMILES	outcome	activity change, negative = cytotoxicity
Cc1cc(C(C)(C)C)cc(S(=O)(=O)NCCc2ccncc2)c1C	inactive	
Cc1cccc(NC(=O)Nc2ccc3c(c2)C(=O)N(C)[C@@H]2CC[C@@H](CC(=O)NCc4ccccc4Cl)O[C@H]2CO3)c1	inactive	
COc1ccccc1C#Cc1cnc2c(c1)C(=O)N([C@H](C)CO)C[C@H](C)[C@@H](CN(C)C(=O)c1ccc3c(c1)OCO3)O2	inactive	
CN1C(=O)c2cc(NS(=O)(=O)c3cccc(F)c3)ccc2OC[C@H]2O[C@@H](CC(=O)NCCN3CCCCC3)CC[C@H]21	inactive	
COc1ccccc1NC(=O)N1CCCCN2[C@H](CO)[C@H](c3ccc(C#CC4CCCC4)cc3)[C@H]2C1	inactive	
COc1ccc(-c2ccc(C#N)c(OC(=O)c3c(Cl)cccc3Cl)n2)cc1		-5.32% [at 6 µM]
